DAT uptake mod: modulates human dopamine transporter uptake under cocaine; Q01959; LLC-PK1 hDAT cells, [14C]-dopamine uptake with cocaine IC80; actives deviate in either direction; B-score at 10 µM; 1.3% of 110,000 active;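 active = Z score or B-score, a plate-position-corrected score, falls beyond the plate's 99.7% confidence bounds, in either direction; inactive = both scores lie inside the 99.7% bounds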;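 note: scored against the spread of the other compound wells on the same plate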
Target sequence (Q01959 whole entry, looked up): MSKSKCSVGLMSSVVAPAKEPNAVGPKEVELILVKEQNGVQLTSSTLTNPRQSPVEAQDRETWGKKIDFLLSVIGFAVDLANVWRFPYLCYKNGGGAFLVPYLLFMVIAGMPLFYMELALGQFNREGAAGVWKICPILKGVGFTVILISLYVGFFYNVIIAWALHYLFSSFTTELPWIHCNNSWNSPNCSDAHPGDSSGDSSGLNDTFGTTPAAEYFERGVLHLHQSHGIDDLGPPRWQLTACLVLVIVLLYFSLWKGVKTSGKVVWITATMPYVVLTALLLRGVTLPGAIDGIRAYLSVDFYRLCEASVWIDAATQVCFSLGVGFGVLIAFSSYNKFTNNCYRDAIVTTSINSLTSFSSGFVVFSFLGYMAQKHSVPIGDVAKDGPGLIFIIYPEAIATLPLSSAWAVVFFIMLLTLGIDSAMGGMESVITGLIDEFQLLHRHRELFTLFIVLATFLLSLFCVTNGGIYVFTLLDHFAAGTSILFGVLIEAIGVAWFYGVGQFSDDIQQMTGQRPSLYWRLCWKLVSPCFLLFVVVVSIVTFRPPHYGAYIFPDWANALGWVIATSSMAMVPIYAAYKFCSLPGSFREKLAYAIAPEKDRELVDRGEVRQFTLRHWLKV
CYP2C19 activ: increases human CYP2C19 enzyme activity; P33261; activation factor at 5 µM; recombinant CYP2C19, luciferin-H EGE luminescence; hits give high values; 0 = fully inhibited enzyme, 1 = untreated enzyme; AID 1025; 96,000 tested, under 10 active;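 active = activation factor of at least 2 at 5 µM in the primary screen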;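 note: 0 = wells with 2.5 mM tranylcypromine and 1 = vehicle-only wells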
D1 mod: allosterically modulates the human D1 dopamine receptor | P21728 | HEK293 D1, CRE-luciferase, dopamine EC30 potentiation; actives deviate in either direction | B-score at 10 µM | 5.9% of 58,000 active;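 active = luminescence count or its row- and column-corrected plate score outside the 99.7% band of the plate's sample wells, on either side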
CYP2C19 inh: blocks human cytochrome P450 2C19 | CYP2C19 Supersomes, luciferin-H EGE luminescence, 30 min | inhibition, % at 5 µM | 21% of 96,000 active | AID 778;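 active = CYP2C19 inhibition above a set limit at 5 µM in the primary screen, cut at about 50% in these data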;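 note: plate controls were negative control wells for no effect and 2.5 mM tranylcypromine positive control for full effect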
CYP2C9 inhib: human CYP2C9 inhibition; P11712; CYP2C9 Supersomes, luciferin-H conversion, luminescence; inhibition, % at 5 µM; 20% of 96,000 active; AID 777;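 active = blocking of liver enzyme CYP2C9 beyond about 50% at 5 µM, limit read from the data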
CYP2C9 activ: activators of human CYP2C9; recombinant CYP2C9, luciferin-H conversion, luminescence; hits give high values; factor 1 = untreated enzyme, 0 = blocked; 1.4% of 96,000 active; AID 1024; P11712; activation factor at 5 µM;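 active = activation factor of 2 or more for CYP2C9 at a 5 µM dose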;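 note: 0 = sulfaphenazole-blocked wells and 1 = vehicle-only wells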
An asterisk follows results filed as active; · = not tested or not shown. Only some compounds are listed: those with a hit (about 28% of all), similar ones and a draw of the others.

SMILES	DAT uptake mod	CYP2C19 activ	D1 mod	CYP2C19 inh	CYP2C9 inhib	CYP2C9 activ
CN1CCN(C2=C(Cl)C(=O)N(CCc3ccccc3)C2=O)CC1	0.357	0.4	·	56.3*	14.1	0.9
Cc1cccc(OCCC(=O)Nc2ccc(S(=O)(=O)N3CCCC3)cc2)c1	0.385	0.7	-0.292	33.0	66.9*	0.3
COc1ccc2nc(NC(=O)CSc3nc(C)cc(=O)[nH]3)sc2c1	0.455	0.8	·	21.7	51.8*	0.5
Cc1ccc(NC(=O)CSc2nnc(Cc3cccn3C)n2-c2ccc(F)cc2)cc1	0.067	0.9	-0.0417	5.2	12.7	0.9
COc1cccc(-c2nnc(SCC(=O)NCc3ccc4c(c3)OCO4)n2Cc2ccco2)c1	1.29	0.7	·	32.2	71.7*	0.3
COc1ccc(OC)c(NC(=O)c2ccc(-n3cccn3)nc2)c1	-0.355	1	·	3.2	-25.0	1.3
CCNC(=O)NC(=O)C(C)OC(=O)c1cccnc1SC (stereo not drawn)	-0.00331	·	1.01	·	·	·
CCOc1ccc(NC2=NCC(=O)N2Cc2cccs2)cc1	0.605	0.9	·	5.8	13.5	0.9
Cc1ccc(-c2nc(C#N)c(N3CCCCC3)o2)cc1	0.212	0.9	1.42	7.3	8.8	0.9
CCN(CC(=O)N1CCN(C)CC1)S(=O)(=O)c1ccc(Cl)cc1	0.0985	1.1	-0.0823	-7.3	30.6	0.7
Cc1cc(NC(=O)CSc2ncnc3ccccc23)no1	-1.03	0.8	-0.221	21.6	22.0	0.8
CC(Oc1ccc(Cl)cc1Cl)C(=O)NCCCN1CCOCC1 (stereo not drawn)	-0.81	0.4	1.39	58.3*	-9.8	1.1
Cc1ccc(C)c(N2CCN(S(=O)(=O)c3ccc4[nH]c(=O)c(=O)[nH]c4c3)CC2)c1	-0.911	0.8	0.58	16.2	66.5*	0.3
Cc1ccc(C(Sc2ccccc2)C(Cn2cncn2)C(=O)c2ccccc2)cc1 (stereo not drawn)	0.0874	0.1	·	91.8*	63.0*	0.4
COc1ccc(C)cc1S(=O)(=O)Nc1cccc(SC)c1	-0.463	0.8	-0.46	20.7	22.1	0.8
O=C(Nc1ccc(Cl)cc1C(=O)NCCN1CCOCC1)c1ccco1	-0.0827	0.6	0.0305	35.7	68.1*	0.3
N#Cc1ccc(C23CC4(C2)[C@H](CN(CC2CCCCC2)[C@@H]4c2ccccc2)C3c2ccc(C(F)(F)F)cc2)cc1 (stereo partly drawn)	-0.051	·	·	·	·	·
COc1ccccc1C/C(N)=N/OC(=O)c1ccc(C)c([N+](=O)[O-])c1	-0.39	0.9	·	8.6	-243.5	3.4*
COc1ccc(CN(C(=O)c2ccc(-c3ccccc3)[nH]2)C(C(=O)NCC2CCCO2)c2ccc(C)o2)cc1 (stereo not drawn)	·	0.4	·	58.2*	45.6	0.5
NCCCCCc1nnc(SCC(=O)Nc2cccc(Cl)c2)o1	-0.359	0.5	0.446	47.7	56.6*	0.4
O=S(=O)(N1CCCCC1)N1CCN(c2ccc(F)cc2)CC1	-0.0129	0.4	-1.04	57.5*	44.1	0.6
Cc1ccc(S(=O)(=O)Nc2ccc3c(c2)ncn3C(C)(C)C)cc1	0.801	0.1	0.794	91.8*	79.5*	0.2
COc1ccc([C@H]2[C@@H](C#N)[C@H](C#N)N3CCCN23)cc1	-1.41	·	·	·	·	·
Clc1cc(CSc2ccccc2)nc(-c2ccccc2)n1	-0.108	0.6	·	44.8	52.9*	0.5
O=C(NCCCCc1ccccc1)C1CC(c2ccccc2C(F)(F)F)=NO1 (stereo not drawn)	1.64	·	·	·	·	·
SMILES	DAT uptake mod	CYP2C19 activ	D1 mod	CYP2C19 inh	CYP2C9 inhib	CYP2C9 activ
COc1cccc(OCC(O)CO)c1 (stereo not drawn)	0.71	1	0.759	-1.3	12.5	0.9
CC(NC(=O)Cc1ccc(F)cc1)C(c1cccs1)N1CCN(C)CC1 (stereo not drawn)	0.0497	·	-0.163	·	·	·
CC(C)c1ccc(NC(=O)C(c2ccccc2)N2CCOCC2)cc1 (stereo not drawn)	-0.257	0.4	-1.1	55.1*	67.5*	0.3
c1ccc(Cn2nnc3c(NCC4CCCO4)ncnc32)cc1 (stereo not drawn)	0.92	0.7	-0.327	32.6	-138.5	2.4*
COc1ccc(N2Cc3ccccc3C2)cc1Cl	0.327	0.9	2.19	12.5	58.3*	0.4
C/C(=N/OC(=O)c1ccc(C)cc1)c1cccs1	-0.00628	0.8	·	23.0	34.8	0.7
CC(=O)N1CCN(c2ccccc2NC(=O)COc2ccc(Br)cc2)CC1	-0.107	0.7	·	30.3	38.5	0.6
